Experimental findings from PubChem BioAssay are described below.

Results filed as inconclusive are left out. Calls of active or inactive are those of the source. Unless noted, cut-off not given; nearly all actives show IC50 up to about 30 µM.

The first assay in a line: JHH-DIPG-1 glioma cell viability, MIPE5.0 library, CellTiter-Glo luminescence, qHTS (AID 1347067; cut-off not given, nearly all actives have AC50 up to about 26 µM;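 further: cells exposed to compound for 48 hours before readout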). Conditions: JHH-DIPG-1 glioma viability, CellTiter-Glo ATP luminescence. In general terms: In ATP-based viability assays light output follows the ATP content of the culture.
Take `Oc1ccc(OCc2ccccc2)cc1`: the compound was classed as inactive. Still for that read-out and setting: as for `Cc1ccc(S(=O)(=O)NC(=O)NN2CC3CCCC3C2)cc1` (stereo not drawn), the entry is “inactive”.

What is called AC50 is the concentration at which the activity in the assay is half-maximal. Take `CN(Cc1cc(Br)cc(Br)c1N)C1CCCCC1`: the half-maximal activity concentration (AC50) was 26.3 µM (active). Regarding `O=c1oc2c(O)c(O)cc3c(=O)oc4c(O)c(O)cc1c4c23`, the call was inactive.

`Cn1c(=O)c2c(ncn2C)n(C)c1=O`: the compound was called inactive. As to `CN(Cc1cnc2nc(N)nc(N)c2n1)c1ccc(C(=O)N[C@@H](CCC(=O)O)C(=O)O)cc1`, the outcome was inactive.

Another assay can be described thus: SU-DIPG-XXV glioma cell viability, MIPE5.0 library, qHTS (AID 1347068).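 On IC50: cells exposed to compound for 48 hours before viability readout.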
Conditions: not given
Background: Quantitative high-throughput screening tests each substance at several concentrations.
For `COc1cc(OC)c(C(=O)CCCN2CCCC2)c(OC)c1`, the call was inactive. `COc1ccc2nc(S(=O)Cc3ncc(C)c(OC)c3C)[nH]c2c1` (stereo not drawn): the call was inactive. Take `CC(C)[C@H](N)C(=O)OCCOCn1cnc2c(=O)[nH]c(N)nc21`: the outcome was inactive.

In the case of `C[N+]1(C)[C@@H]2CC(OC(=O)[C@H](CO)c3ccccc3)C[C@H]1[C@@H]1O[C@@H]12` (stereo partly drawn), the outcome was inactive. Regarding `O=C(NCCO[N+](=O)[O-])c1cccnc1`, the call was inactive. Take `Cn1c(NCCN(CCO)CCCc2ccc([N+](=O)[O-])cc2)cc(=O)n(C)c1=O`: the compound was classed as inactive. Consider `CCN1CCN(C(=O)N[C@@H](C(=O)N[C@@H]2C(=O)N3C(C(=O)O)=C(CSc4nnnn4C)CS[C@H]23)c2ccc(O)cc2)C(=O)C1=O`, for which the compound was called inactive. Still for that read-out and setting: as for `CNNCc1ccc(C(=O)NC(C)C)cc1`, the entry is “inactive”.

Turning to `O=C(O)/C=C/c1ccc(Cn2ccnc2)cc1`, the result was inactive. As to `O=NN(CCCl)C(=O)NC1CCCCC1`, the compound was called inactive. Take `COc1ccc(C(=O)CC(=O)c2ccc(C(C)(C)C)cc2)cc1`: the compound was called inactive. On the same count and under the same terms, as for `CN(CCOc1ccc(NS(C)(=O)=O)cc1)CCc1ccc(NS(C)(=O)=O)cc1`, the entry is “inactive”.

In the case of `O=NN(CCCl)C(=O)NCCCl`, the call was inactive. Regarding `Cc1cn[nH]c1`, the compound was classed as inactive. Same read-out and setting: with `O=c1c(O)c(-c2ccc(O)c(O)c2)oc2cc(O)cc(O)c12` the entry was “inactive”. The same measure, in the same setting: as for `COC1=C(OC)C(=O)C(CCCCCCCCCCO)=C(C)C1=O`, the entry is “inactive”. Same read-out and setting: with `Cc1[nH]c(=O)c(C#N)cc1-c1ccncc1` the entry was “inactive”; with `COc1cc2c(N3CCN(C(=O)Nc4ccc(OC(C)C)cc4)CC3)ncnc2cc1OCCCN1CCCCC1`, “inactive”. `Cc1ccsc1C(=CCCN1CCC[C@@H](C(=O)O)C1)c1sccc1C`: the call was inactive.

One may read the IC50 as the concentration needed to halve the response being measured. In the case of `Nc1nc(=S)c2[nH]cnc2[nH]1`, the IC50 was 4.17 µM (active).

For the compound `CCCN(CCC)C(=O)C(CCC(=O)O)NC(=O)c1ccccc1` (stereo not drawn), the result was inactive.

Take `CC(N)C12CC3CC(CC(C3)C1)C2` (stereo not drawn): the compound was called inactive. Same read-out and setting: with `COC(=O)Nc1nc2ccc(Sc3ccccc3)cc2[nH]1` the entry was “inactive”.

For the compound `CC(=O)O[C@]1(C(C)=O)CC[C@H]2[C@@H]3C=C(Cl)C4=CC(=O)[C@@H]5C[C@@H]5[C@]4(C)[C@H]3CC[C@@]21C`, the call was inactive. In the case of `CO[C@@H]1[C@@H](OC(N)=O)[C@@H](O)[C@H](Oc2ccc3c(O)c(NC(=O)c4ccc(O)c(CC=C(C)C)c4)c(=O)oc3c2C)OC1(C)C`, the result was inactive. The same measure, in the same setting: with `CCOc1cc(N)c(Cl)cc1C(=O)NCC1CN(Cc2ccc(F)cc2)CCO1` (stereo not drawn) the entry was “inactive”; with `Nc1ncnc2c1ncn2[C@@H]1O[C@H](CO)[C@@H](O)[C@H]1O`, “inactive”; with `CCN(CC)CCOc1ccc(/C(=C(\Cl)c2ccccc2)c2ccccc2)cc1`, “inactive”. The same measure, in the same setting: with `Cc1ccc(S(=O)(=O)NC(=O)NN2CC3CCCC3C2)cc1` (stereo not drawn) the entry was “inactive”; with `CN(Cc1cc(Br)cc(Br)c1N)C1CCCCC1`, “inactive”; with `O=c1oc2c(O)c(O)cc3c(=O)oc4c(O)c(O)cc1c4c23`, “inactive”.

Regarding `CN(Cc1cnc2nc(N)nc(N)c2n1)c1ccc(C(=O)N[C@@H](CCC(=O)O)C(=O)O)cc1`, the outcome was inactive.
